These results are taken from PubChem BioAssay.

Molecules are shown by their SMILES. The source made the active and inactive calls.

In one test the target is Albumin (Bos taurus) (UniProt P02769). Put plainly: compounds binding labelled BSA control protein – biochemical, small-molecule microarray, Alexa647 label, 635/667 nm fluorescence, artefact control for SMM control protein annotation, profiling panel (AID 1118).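 Further: score merges 667 nm emission intensity and signal-to-noise per printed compound spot.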 To be noted: BSA-A647 binding, fluorescence 635 nm, higher = more signal.
Test [1] in a line: probe aXIP binding to arrayed compounds – biochemical, NeuroSMM set, 635/667 nm fluorescence, primary screen (AID 1119).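 Further: probe is the protein aXip251-270 applied at 1 µg/mL to compound-printed slides; binding of probe to printed compounds measured as 667 nm fluorescence plus signal to noise.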 As to conditions: small-molecule microarray, higher = more signal, called active from +8 up or from −8 down.
A short description of test [2]: probe aNOTCH3 binding on compound microarray – biochemical, small-molecule microarray, 635/667 nm fluorescence, primary screen (AID 1120).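 Further: probe is a biotin-tagged antibody raised against NOTCH3 rather than NOTCH3 protein; score merges spot fluorescence near 667 nm with spot signal to noise.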 As to conditions: higher = more signal.
A short description of test [3]: probe aNOTCH2 binding on compound microarray – biochemical, small-molecule microarray, 635/667 nm fluorescence, primary screen (AID 1121).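 Further: score merges feature fluorescence read at 667 nm with its signal to noise.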 To be noted: higher = more signal.
For test [4], the target named is Carbonic anhydrase 2 (Homo sapiens) (UniProt P00918). As to the kind of experiment: compounds binding carbonic anhydrase 2 – biochemical, small-molecule microarray, Alexa647-labelled CAII, profiling panel (AID 1122). As to conditions: CAII-A647 binding fluorescence, higher = more signal.
Test [5] in a line: COS7 lysate on small-molecule microarray, probe aHis, 635 nm (AID 1123).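 Further: z-score combines 667nm fluorescence intensity with signal-to-noise per printed compound spot.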 As to conditions: COS7 cell lysate, fluorescence, higher = more signal.
Test [6] can be described thus: probe aLAP1 signal on lysate-treated microarray – cell lysate, small-molecule microarray, COS7 lysate, primary screen (AID 1124).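 Further: lysate comes from COS7 cells expressing LAP1 and is applied at 0.3 µg/mL; score merges spot fluorescence near 667 nm with signal-to-noise over triplicate slides.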 To be noted: probe aLAP1, fluorescence, higher = more signal.
A further test concerns Sam68 (KHDRBS1). Put plainly: compounds binding KHDRBS1 protein – biochemical, small-molecule microarray, 635 nm fluorescence, primary screen (AID 1125).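 Further: score merges 667 nm channel intensity with signal to noise over triplicate slides.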 As to conditions: higher = more signal.
The subject of test [7] is Chordin-like protein 2 (CHRDL2). Put plainly: compounds binding chordin-like 2 – biochemical, small-molecule microarray, 635 nm fluorescence, primary screen (AID 1126).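 Further: printed compound slides probed with Chrdl2 protein at 4 µg/mL for 1 h at 4 C; score merges 667 nm emission intensity with signal to noise over three replicate slides.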 As to conditions: fluorescence 635 nm, higher = more signal.
Test [8] deals with Concanavalin-A (Canavalia ensiformis) (UniProt P02866). Put plainly: compounds binding concanavalin A lectin – biochemical, small-molecule microarray, Alexa647 label, 635 nm, artefact control for SMM control protein annotation, primary screen (AID 1127).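 Further: z combines 667 nm emission intensity with signal-to-noise across three replicate slides.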 As to conditions: ConA-A647 binding fluorescence, higher = more signal.
Concanavalin-A (Canavalia ensiformis), sequence (P02866 whole entry, looked up): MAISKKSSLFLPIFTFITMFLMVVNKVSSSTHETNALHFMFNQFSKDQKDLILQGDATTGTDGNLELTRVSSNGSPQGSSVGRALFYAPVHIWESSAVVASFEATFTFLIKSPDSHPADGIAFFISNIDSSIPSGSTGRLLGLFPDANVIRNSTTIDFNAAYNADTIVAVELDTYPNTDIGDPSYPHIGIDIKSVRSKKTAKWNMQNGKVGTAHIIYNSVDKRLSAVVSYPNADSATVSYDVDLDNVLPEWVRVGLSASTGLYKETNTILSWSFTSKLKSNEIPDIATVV

Albumin (Bos taurus), sequence (P02769 whole entry, looked up): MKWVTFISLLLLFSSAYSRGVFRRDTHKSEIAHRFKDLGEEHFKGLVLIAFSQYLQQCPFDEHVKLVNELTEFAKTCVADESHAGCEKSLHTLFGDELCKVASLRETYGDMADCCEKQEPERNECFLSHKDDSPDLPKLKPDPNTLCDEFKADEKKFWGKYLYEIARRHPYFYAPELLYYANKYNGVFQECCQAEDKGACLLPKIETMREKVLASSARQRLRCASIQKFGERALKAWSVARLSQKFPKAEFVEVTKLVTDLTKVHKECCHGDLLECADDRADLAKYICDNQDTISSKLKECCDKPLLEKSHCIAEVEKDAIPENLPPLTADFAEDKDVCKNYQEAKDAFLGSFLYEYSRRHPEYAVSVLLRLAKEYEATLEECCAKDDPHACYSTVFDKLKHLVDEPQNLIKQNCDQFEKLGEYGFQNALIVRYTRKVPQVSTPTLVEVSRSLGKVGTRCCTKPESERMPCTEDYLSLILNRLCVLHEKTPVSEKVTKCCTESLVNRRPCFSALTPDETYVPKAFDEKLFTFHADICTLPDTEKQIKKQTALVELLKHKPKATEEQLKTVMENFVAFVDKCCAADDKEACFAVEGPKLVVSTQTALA

As for `COC(=O)C1=CC(CCCO)=CC(C2CC2)N(Cc2cccc(OC(F)(F)F)c2)C=C1C(=O)OC` (stereo not given), the composite z-score with Albumin (Bos taurus) is 0.896; in [2], -0.0039; in [3], -0.138; in test [4], 0.806; in test [5], 2.23; in test [6], 0.637. Further, the composite z-score with Sam68 (KHDRBS1) was 1.26; in test [7] it was -0.745; in test [8], 0.449. In addition, the composite Z-score in test [1] was 0.816 (inactive).
As for `COc1ccc(NN2C(C(O)c3cc(C(F)(F)F)cc(C(F)(F)F)c3)C=CC3C(=O)N(C4CCCCC4)C(=O)C32)cc1` (stereo not given), the composite z-score in the test with Albumin (Bos taurus) worked out at 0.771; in [2] it was 1.02; in [3] it was 0.659; in test [4], 0.589; in test [5], 1.5; in [6], 0.219. Moreover, the composite z-score with Sam68 (KHDRBS1) amounted to 1.07; in [7] it was 0.0186; in test [8], 1.04. Also, the composite Z-score in [1] is -0.0097 (inactive).
Consider `C=C(C(=O)CC[C@@H](OC(C)=O)c1cccc(OCCO)c1)C(C)C`, for which the composite z-score was 0.371 with Albumin (Bos taurus); -0.0311 in test [2]; -0.148 in test [3]; 0.862 in test [4]; 1.82 in test [5]; 0.0326 in test [6]. The values for the composite z-score (with Sam68 (KHDRBS1); in test [7]; in test [8]) were 0.813, -0.298 and 0.691, respectively. Also, the composite Z-score in test [1] was 0.566 (inactive).
For the molecule `COc1ccc(C#Cc2ccc3c(c2)[C@]2(C(=O)N3)[C@H](C(=O)Nc3nc4ccccc4s3)[C@H]3C(=O)O[C@H](c4ccccc4)[C@H](c4ccccc4)N3[C@@H]2c2ccc(OCCO)cc2)cc1`, the composite z-score with Albumin (Bos taurus) is 0.789; in [2], 0.109; in test [3], -0.0486; in test [4] it was 0.622; in test [5], 2.46; in test [6], 0.816. Besides, the composite z-score stood at 1.31 with Sam68 (KHDRBS1), 0.254 in test [7] and 1.17 in [8]. Moreover, in test [1], the composite Z-score is 0.403 (inactive).
With `CCCCCCCCCCC(O)C1C=CC2C(=O)N(C)C(=O)C2N1N1CCCCC1` (stereo not given), the composite z-score was -0.377 with Albumin (Bos taurus); -0.256 in [2]; -0.135 in test [3]; -0.284 in test [4]; 0.879 in [5]; 0.582 in test [6]. Also, the results for the composite z-score (in the test with Sam68 (KHDRBS1); in test [7]; in test [8]) were -0.555, -2.31 and -1.13, respectively. Moreover, the composite Z-score in test [1] was -0.0231 (inactive).
As to `CN(C)CCCCNC(=O)[C@H]1C[C@H]2C(=O)N[C@@H](Cc3ccccc3)C(=O)N2[C@H]1c1cccc(OCCO)c1`, the composite z-score is -0.598 in the test with Albumin (Bos taurus); -0.199 in [2]; -0.117 in test [3]; 0.627 in test [4]; -0.185 in test [5]; -0.507 in test [6]. Moreover, the results for the composite z-score (with Sam68 (KHDRBS1); in test [7]; in test [8]) were -1.16, 0.739 and 0.696, respectively. Also, the composite Z-score in [1] is -0.162 (inactive).
Turning to `COCCOC(=O)N1C(=O)[C@@]2(c3cc(C#CCC(C(=O)OC)C(=O)OC)ccc31)[C@H](C(N)=O)[C@H]1C(=O)O[C@H](c3ccccc3)[C@H](c3ccccc3)N1[C@@H]2c1ccc(OCCO)cc1`, the composite z-score with Albumin (Bos taurus) is 0.483; in test [2], 0.0271; in test [3], -0.0984; in test [4] it was 0.565; in test [5] it was 1.87; in [6], 0.307. Moreover, the composite z-score came to 1.29 with Sam68 (KHDRBS1), 0.519 in test [7] and 1.07 in [8]. In addition, in [1], the composite Z-score was -0.0102 (inactive).
For `CCCCC(=C=CC[C@@H](O)c1ccc(OCCO)cc1)C[C@@H](O)c1ccccn1`, the composite z-score with Albumin (Bos taurus) was 0.681; in [2] it was 0.0557; in test [3] it was -0.0785; in test [4], 0.326; in [5], -0.0207; in test [6] it was 0.209. The composite z-score came out at 1.15 with Sam68 (KHDRBS1), 0.102 in test [7] and 0.223 in [8]. The composite Z-score in [1] was 0.111 (inactive).
With `CCCC[C@@H]1C[C@H]1[C@@H](NC(=O)Cc1ccccc1)c1ccc(Cl)cc1`, the composite z-score was 1.1 with Albumin (Bos taurus); 0.532 in [2]; -0.129 in test [3]; 0.69 in [4]; 2.76 in test [5]; 0.323 in test [6]. Besides, the composite z-score was 1.31 with Sam68 (KHDRBS1), -1.01 in [7] and 1.16 in test [8]. In test [1], the composite Z-score was 0.491 (inactive).
Take `CN(C)C(=O)[C@@]1(CCS(=O)(=O)c2ccccc2)N=C(c2ccc(OCCCO)cc2)O[C@H]1c1ccccc1N=[N+]=[N-]`: the composite z-score in the test with Albumin (Bos taurus) is 0.856; in test [2] it was 0.488; in test [3], -0.112; in test [4] it was 0.669; in test [5], 2.13; in [6] it was 0.521. Further, the composite z-score in the test with Sam68 (KHDRBS1) is 1.29; in test [7] it was -0.0717; in test [8], 0.972. The composite Z-score in [1] is -0.288 (inactive).
In the case of `COC(=O)Cn1c(C(=O)N(C)C)cc2c1C[C@H]1CN(C(=O)c3ccccc3)[C@@](Cc3ccc(OC)cc3)(C(=O)OC)[C@@H]21`, the composite z-score with Albumin (Bos taurus) was 0.938; in [2], 0.332; in test [3], -0.037; in test [4], 0.845; in test [5] it was 3.28; in test [6], -0.0169. For the same molecule, the composite z-score was 1.08 in the test on Sam68 (KHDRBS1), -0.108 in test [7] and 0.812 in test [8]. Besides, in test [1], the composite Z-score is -0.945 (inactive).
In the case of `C=C(CCCC)C(=O)CC[C@H](OC(C)=O)c1ccccc1OCCO`, the composite z-score with Albumin (Bos taurus) is 0.326; in test [2], 0.156; in [3] it was -0.0242; in test [4] it was 0.113; in test [5], 0.0794; in test [6], 0.277. Also, the composite z-score in the test on Sam68 (KHDRBS1) is 0.368; in test [7] it was 0.544; in test [8] it was -0.0099. Further, the composite Z-score in test [1] was 0.7 (inactive).
On to `CC(C)CNC(=O)[C@@H]1c2ccccc2C(=O)N(C2Cc3ccccc3C2)[C@H]1c1ccc(CO)cc1`, for which the composite z-score with Albumin (Bos taurus) was -0.191; in test [2], -0.219; in test [3], -0.0984; in [4] it was 0.687; in test [5], 0.284; in [6], 1.45. For the same molecule, the composite z-score in the test with Sam68 (KHDRBS1) was 0.547; in [7], -0.0902; in test [8], 0.378. Also, in test [1], the composite Z-score is -0.577 (inactive).
